Reference: PubChem BioAssay AID1159580 (chemical genetic matrix, 2015)
Where “and” joins values, the source holds several entries; their conditions need not be identical. Equal values may be shown once. Screen size: about 5,500 compounds; about 2,000 (36%) were called active. About 18% were inconclusive and are not listed. No stated cut-off is given here; in the data, active means normalized growth mostly below about 0.91 (no sharp cut-off); inconclusive means no clear call, values can overlap the other calls; inactive means mostly above about 0.92. Some of the results follow.

Assay: chemical genetic growth profiling, strain panel (AID 1159580);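 further: tested at 20 µM; growth read once vehicle control cultures reached saturation at 30 °C; 1 = growth at the plate median or of vehicle wells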
Details: S. cerevisiae deletion strains, growth OD

Measured: normalized growth

CC1(C)C2CC(=O)[C@]3(C)C(CC[C@@]4(C)[C@H](c5ccoc5)OC(=O)C5OC543)[C@@]2(C)[C@@H](O)C[C@H]1O (stereo not given in full)
inactive: locus YAL021C, strain ccr4, stronger effect = lower value 0.987 | locus YAL026C, strain drs2, stronger effect = lower value 1.01 | locus YAL030W, strain snc1, stronger effect = lower value 1 | locus YBL061C, strain skt5, stronger effect = lower value 1.01 | locus YBR009C, strain hhf1, stronger effect = lower value 1.02 | locus YBR021W, strain FUR4, stronger effect = lower value 1 | locus YBR023C, strain chs3, stronger effect = lower value 1.01 | locus YBR171W, strain sec66, stronger effect = lower value 1.03 | locus YBR229C, strain ROT2, stronger effect = lower value 1.01 | locus YBR231C, strain swc5, stronger effect = lower value 1.01 | locus YBR279W, strain paf1, stronger effect = lower value 1 | locus YCL011C, strain gbp2, stronger effect = lower value 1.01 | locus YCL016C, strain dcc1, stronger effect = lower value 1.01 | locus YCL029C, strain bik1, stronger effect = lower value 1.02 | locus YCL069W, strain vba3, stronger effect = lower value 1.02 | locus YCR088W, strain abp1, stronger effect = lower value 1.01 | locus YDL005C, strain med2, stronger effect = lower value 1 | locus YDL035C, strain GPR1, stronger effect = lower value 1.08 | locus YDL040C, strain nat1, stronger effect = lower value 1 | locus YDL074C, strain BRE1, stronger effect = lower value 1.09 | locus YDL101C, strain DUN1, stronger effect = lower value 1.02 | locus YDL134C, strain PPH21, stronger effect = lower value 1.04 | locus YDL185W, strain tfp1, stronger effect = lower value 0.996 | locus YDL192W, strain arf1, stronger effect = lower value 1.01 | locus YDR001C, strain nth1, stronger effect = lower value 1 | locus YDR069C, strain doa4, stronger effect = lower value 0.995 | locus YDR101C, strain arx1, stronger effect = lower value 0.98 | locus YDR137W, strain rgp1, stronger effect = lower value 1.02 | locus YDR159W, strain sac3, stronger effect = lower value 1.03 | locus YDR162C, strain NBP2, stronger effect = lower value 1.05 | locus YDR195W, strain ref2 0.968 | locus YDR297W, strain sur2, stronger effect = lower value 1.01 | locus YDR318W, strain mcm21, stronger effect = lower value 1 | locus YDR334W, strain swr1, stronger effect = lower value 1 | locus YDR335W, strain msn5, stronger effect = lower value 1.01 | locus YDR388W, stronger effect = lower value 0.976 | locus YDR392W, strain spt3, stronger effect = lower value 1.01 | locus YDR502C, strain sam2, stronger effect = lower value 1.01 | locus YEL003W, strain gim4, stronger effect = lower value 1.01 | locus YEL037C, strain rad23, stronger effect = lower value 1 | locus YEL061C, strain CIN8 (second series), stronger effect = lower value 0.994 | locus YER015W, strain faa2, stronger effect = lower value 0.997 | locus YER016W, strain bim1, stronger effect = lower value 1.01 | locus YER110C, stronger effect = lower value 0.988 | locus YER111C, strain swi4, stronger effect = lower value 1.01 | locus YER155C, strain BEM2 (second series), stronger effect = lower value 1.02 | locus YER155C, strain BEM2, stronger effect = lower value 1 | locus YER167W, strain BCK2, stronger effect = lower value 1.01 | locus YFR010W, strain ubp6, stronger effect = lower value 0.994 | locus YGL078C, strain dbp3, stronger effect = lower value 0.987 | locus YGL086W, strain mad1, stronger effect = lower value 1 | locus YGL167C, strain pmr1, stronger effect = lower value 1 | locus YGL173C, strain kem1, stronger effect = lower value 1.01 | locus YGL227W, strain vid30, stronger effect = lower value 1.03 | locus YGL240W, strain doc1, stronger effect = lower value 1.01 | locus YGL248W, strain PDE1, stronger effect = lower value 1.06 | locus YGL253W, strain hxk2, stronger effect = lower value 1 | locus YGR078C, strain PAC10, stronger effect = lower value 1.05 | locus YGR135W, strain pre9, stronger effect = lower value 1 | locus YGR252W, strain gcn5, stronger effect = lower value 0.913 | locus YHR013C, strain ard1, stronger effect = lower value 1.02 | locus YHR027C, strain rpn1, stronger effect = lower value 0.985 | locus YHR030C, strain SLT2, stronger effect = lower value 1.02 and 1.04 | locus YHR079C, strain IRE1 (second series), stronger effect = lower value 0.985 | locus YHR079C, strain IRE1, stronger effect = lower value 1.03 | locus YHR094C, strain hxt1, stronger effect = lower value 0.982 | locus YHR129C, strain ARP1, stronger effect = lower value 1.03 | locus YHR142W, strain chs7, stronger effect = lower value 0.989 | locus YHR200W, strain rpn10, stronger effect = lower value 0.996 | locus YIL066C, strain RNR3, stronger effect = lower value 1.02 | locus YIL073C, strain SPO22, stronger effect = lower value 1.12 | locus YIL125W, strain kgd1, stronger effect = lower value 0.992 | locus YIR030C, strain dcg1, stronger effect = lower value 0.985 | locus YJL092W, strain hpr5, stronger effect = lower value 1 | locus YJL095W, strain BCK1 (second series), stronger effect = lower value 1.02 | locus YJL095W, strain BCK1, stronger effect = lower value 1.07 and 1.01 | locus YJL115W, strain asf1, stronger effect = lower value 0.999 | locus YJL129C, strain trk1, stronger effect = lower value 1.02 | locus YJL134W, strain LCB3, stronger effect = lower value 1.01 | locus YJL154C, strain vps35, stronger effect = lower value 0.999 | locus YJL164C, strain tpk1, stronger effect = lower value 1.01 | locus YJL166W, strain qcr8, stronger effect = lower value 1.01 | locus YJL168C, strain set2, stronger effect = lower value 1 | locus YJL187C, strain SWE1 (second series), stronger effect = lower value 1.03 | locus YJL187C, strain SWE1, stronger effect = lower value 1.01 | locus YJR066W, strain TOR1, stronger effect = lower value 0.964 | locus YKL009W, strain mrt4, stronger effect = lower value 0.998 | locus YKL068W, stronger effect = lower value 0.984 | locus YKL085W, strain MDH1 (second series), stronger effect = lower value 0.989 | locus YKL085W, strain MDH1, stronger effect = lower value 0.989 | locus YKL160W, strain elf1, stronger effect = lower value 1.02 | locus YKL190W, strain CNB1, stronger effect = lower value 1.01 | locus YKR001C, strain vps1, stronger effect = lower value 0.997 | locus YKR026C, strain gcn3, stronger effect = lower value 1.01 | locus YKR091W, strain srl3, stronger effect = lower value 1.01 | locus YLL001W, strain dnm1, stronger effect = lower value 0.999 | locus YLL026W, stronger effect = lower value 1 | locus YLL041C, strain sdh2, stronger effect = lower value 0.997 | locus YLR027C, strain aat2, stronger effect = lower value 1.01 | locus YLR039C, strain RIC1, stronger effect = lower value 1.17 | locus YLR058C, strain SHM2, stronger effect = lower value 1.03 | locus YLR102C, strain apc9, stronger effect = lower value 0.989 | locus YLR113W, strain HOG1, stronger effect = lower value 0.988 | locus YLR221C, strain rsa3, stronger effect = lower value 1.01 | locus YLR258W, strain gsy2, stronger effect = lower value 1.01 | locus YLR262C, strain YPT6 (second series), stronger effect = lower value 1.01 | locus YLR268W, strain sec22, stronger effect = lower value 1.02 | locus YLR320W, strain mms22, stronger effect = lower value 1 | locus YLR342W, strain FKS1 (second series), stronger effect = lower value 1.04 | locus YLR342W, strain FKS1, stronger effect = lower value 1.02 | locus YLR357W, strain rsc2, stronger effect = lower value 1.01 | locus YLR370C, strain arc18, stronger effect = lower value 0.996 | locus YLR371W, strain rom2, stronger effect = lower value 0.992 | locus YLR384C, strain iki3, stronger effect = lower value 0.99 | locus YLR418C, strain cdc73, stronger effect = lower value 0.974 | locus YML016C, strain PPZ1, stronger effect = lower value 1.01 | locus YML032C, strain rad52, stronger effect = lower value 0.986 | locus YML120C, strain ndi1, stronger effect = lower value 1.01 | locus YML124C, strain tub3, stronger effect = lower value 0.992 | locus YMR058W, strain fet3, stronger effect = lower value 1 | locus YMR078C, strain ctf18, stronger effect = lower value 0.988 | locus YMR125W, strain sto1, stronger effect = lower value 1.01 | locus YMR129W, stronger effect = lower value 1 | locus YMR205C, strain PFK2, stronger effect = lower value 1.03 | locus YMR223W, strain ubp8, stronger effect = lower value 0.985 | locus YMR231W, strain pep5, stronger effect = lower value 1.01 | locus YMR263W, strain SAP30, stronger effect = lower value 1.01 | locus YMR307W, strain GAS1, stronger effect = lower value 1.15 | locus YNL067W, strain RPL9B, stronger effect = lower value 1.02 | locus YNL071W, strain lat1, stronger effect = lower value 1 | locus YNL153C, strain GIM3, stronger effect = lower value 1.06 | locus YNL183C, strain NPR1, stronger effect = lower value 0.967 | locus YNL209W, strain ssb2, stronger effect = lower value 0.997 | locus YNL233W, strain BNI4, stronger effect = lower value 1.06 | locus YNL248C, strain rpa49, stronger effect = lower value 1 | locus YNL250W, strain rad50, stronger effect = lower value 1.03 | locus YNL271C, strain bni1, stronger effect = lower value 0.968 | locus YNL298W, strain CLA4, stronger effect = lower value 0.991 | locus YNL307C, strain MCK1, stronger effect = lower value 0.987 | locus YNL322C, strain KRE1 (second series), stronger effect = lower value 1.03 | locus YNR049C, strain mso1, stronger effect = lower value 0.997 | locus YNR052C, strain pop2, stronger effect = lower value 0.975 | locus YOL012C, strain htz1 1.54 | locus YOL147C, strain pex11, stronger effect = lower value 0.982 | locus YOR001W, strain rrp6, stronger effect = lower value 1.01 | locus YOR061W, strain CKA2, stronger effect = lower value 1.01 | locus YOR069W, strain VPS5, stronger effect = lower value 1.01 | locus YOR070C, strain gyp1, stronger effect = lower value 1 | locus YOR080W, strain dia2, stronger effect = lower value 0.999 | locus YOR083W, strain WHI5, stronger effect = lower value 1.02 | locus YOR106W, strain vam3, stronger effect = lower value 1.01 | locus YOR136W, strain idh2, stronger effect = lower value 0.986 | locus YOR144C, strain elg1, stronger effect = lower value 0.979 | locus YOR184W, strain ser1, stronger effect = lower value 1.01 | locus YOR231W, strain MKK1, stronger effect = lower value 1.03 | locus YOR265W, strain rbl2, stronger effect = lower value 0.983 | locus YOR270C, strain vph1, stronger effect = lower value 0.904 | locus YOR290C, strain snf2, stronger effect = lower value 1.02 | locus YOR316C, strain cot1, stronger effect = lower value 0.979 | locus YPL051W, strain arl3, stronger effect = lower value 0.994 | locus YPL078C, strain atp4, stronger effect = lower value 1.03 | locus YPL106C, strain sse1, stronger effect = lower value 1.02 | locus YPL240C, strain hsp82, stronger effect = lower value 1 | locus YPL241C, strain CIN2, stronger effect = lower value 1.02 | locus YPL256C, strain CLN2, stronger effect = lower value 1.03 | locus YPR119W, strain clb2, stronger effect = lower value 0.978 | locus YPR141C, strain kar3, stronger effect = lower value 0.99 | locus YPR163C, strain tif3, stronger effect = lower value 0.997 | locus YPR167C, strain met16, stronger effect = lower value 1 | strain wtn01, stronger effect = lower value 1
